Data published in PubChem BioAssay (NCI).
The panel holds about 83,000 compounds, 20% with a hit somewhere; the sample as a whole holds those more often.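 Step 1: grow cells in 96-well plates. Step 2: add test compound at a single concentration. Step 3: incubate 48 h. Step 4: record percent growth.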 Values without a mark were called inactive. The source made the active and inactive calls. How the source made its calls: active means growth percent below 10; inactive means the rest.

Legend:
Test in all cases: NCI-60 one-dose screen, 48 h (100 = growth as untreated, 0 = no growth, -100 = all killed)
NCI-H23 lung = conditions: 10 µM unless noted
NCI-H226 lung = conditions: 10 µM unless noted
NCI-H322M lung = conditions: 10 µM unless noted
HOP-62 NSCLC = conditions: 10 µM unless noted
NCI-H460 lung = conditions: 10 µM unless noted
HOP-92 NSCLC = conditions: 10 µM
NCI-H522 lung = conditions: 10 µM unless noted
A549/ATCC NSCLC = conditions: 10 µM unless noted
786-0 renal = conditions: 10 µM unless noted
COLO 205 colon = conditions: 10 µM unless noted
DU-145 prostate = conditions: 10 µM unless noted
K-562 leukemia = conditions: 10 µM unless noted
MALME-3M melanoma = conditions: 10 µM unless noted
MDA-MB-231 breast = conditions: 10 µM unless noted
RXF 393 renal = conditions: 10 µM unless noted
SF-268 CNS = conditions: 10 µM unless noted
SF-295 CNS = conditions: 10 µM unless noted
SF-539 CNS = conditions: 10 µM unless noted
UACC-257 melanoma = conditions: 10 µM unless noted

SMILES | growth (NCI-H23 lung) | growth (NCI-H226 lung) | growth (NCI-H322M lung) | growth (HOP-62 NSCLC) | growth (NCI-H460 lung) | growth (HOP-92 NSCLC) | growth (NCI-H522 lung) | growth (A549/ATCC NSCLC) | growth (786-0 renal) | growth (COLO 205 colon) | growth (DU-145 prostate) | growth (K-562 leukemia) | growth (MALME-3M melanoma) | growth (MDA-MB-231 breast) | growth (RXF 393 renal) | growth (SF-268 CNS) | growth (SF-295 CNS) | growth (SF-539 CNS) | growth (UACC-257 melanoma)
O=S(=O)(NCCCNc1nccc(-c2[nH]c(-c3ccccc3)nc2-c2ccc(Cl)c(O)c2)n1)c1cccc(F)c1 | 65.5% | 62.8% | 87.9% | 75.2% | 55.2% | 85.5% | 54.2% | 65.2% | 100% | 87.9% | 66.1% | 35.3% | 2.24% (active) | 60.2% | 34.1% | 74.3% | 47.4% | 94.1% | 25.6%
CCc1ccc(SC2c3ccc(N(CC)CC)cc3Oc3nc(N)c(C#N)c(N)c32)cc1 (stereo not drawn) | -85.1% (active) | -84.1% (active) | -76.6% (active) | 3.17% (active) | -58.3% (active) | -44.1% (active) | -38.4% (active) | -0.807% (active) | -89.2% (active) | -52.8% (active) | -86.3% (active) | 1.74% (active) | -40.8% (active) | -83.8% (active) | – | -24.3% (active) | -76.2% (active) | -94.1% (active) | 6.57% (active)
COc1ccc2c(c1)c(CC(=O)[Se]CC(=O)O)c(C)n2C(=O)c1ccc(Cl)cc1 | 78.9% | 100% | 46.8% | 29.3% | 5.72% (active) | 93.7% | 100% | 21.6% | 106% | 129% | 85% | 95.8% | 112% | 54.1% | – | 64.1% | 11.1% | 66.8% | 110%
N=c1c2cc(-c3ccccc3)oc2ncn1/N=C/c1ccc(Br)cc1 | 102% | 71.3% | 78.1% | 73.7% | 15.8% | 105% | 91.8% | 44.2% | 59.2% | 98.9% | 50.9% | 80% | 16.3% | 93.4% | 86.6% | 68.9% | 84.2% | 74.2% | 89.8%
O=S(=O)(NCCNc1nccc(-n2cnc3ccccc32)n1)c1ccc(Cl)cc1 | 101% | 91.1% | 95.3% | 95.4% | 103% | 90.2% | 92.1% | 103% | 99% | 104% | 104% | 97.6% | 99.5% | 90.6% | 117% | 92.3% | 96.7% | 91.2% | 103%
